# Measurements as given in PubChem BioAssay (NCATS).
# Inconclusive results are not listed. Unmarked numbers belong to inactive results. Active and inactive are the calls of the source. Calls follow the shape of the dose curve; as a rule, active = well fitted cell-killing curve with a large enough effect; inconclusive = small, poorly fitted or top-dose-only effect, or effect the other way; inactive = no such curve, though single readings can be large or run the other way.
# Test: Quantitative High-Throughput drug screen in 47 multiple myeloma cell lines against the NCATS MIPE library collection: ARP1_JJKsccF8 cell viability assay (AID 1918928; also: nearly all actives have a fitted effect of over 40% in size)
# Conditions: ARP1 myeloma cells viability, CellTiter-Glo ATP, 48 h; series mostly up to 45.8 µM; viability: at the top concentration
# From the text: PI: Beverly A. Mock Ph.D.
# Laboratory of Cancer Biology and Genetics,
# Center for Cancer Research, National Cancer Institute,
# National Institute of Health, Bethesda, Maryland
# Drug resistance and disease progression are common in multiple myeloma (MM) patients, underscoring the need for new therapeutic combinations. […] We hypothesized that effective combinations would reduce MYC expression and enhance p16 activity. […] These preclinical data identify potentially useful drug combinations for evaluation in drug-resistant MM and reveal potential mechanisms of combined drug sensitivity.
# Described herein is the primary MIPE qHTS used to cherrypick compounds. Validated compounds were then further tested for potential synergistic activiy.
# [1] Peat TJ, Gaikwad SM, Dubois W, Gyabaah-Kessie N, Zhang S, Gorjifard S, Phyo Z, Andres M, Hughitt VK, Simpson RM, Miller MA, Girvin AT, Taylor A, Williams D, D'Antonio N, Zhang Y, Rajagopalan A, Flietner E, Wilson K, Zhang X, Shinn P, Klumpp-Thomas C, McKnight C, Itkin Z, Chen L, Kazandijian D, Zhang J, Michalowski AM, Simmons JK, Keats J, Thomas CJ, Mock BA. Drug combinations identified by high-throughput screening promote cell cycle transition and upregulate Smad pathways in myeloma. Cancer Lett. 2023 Aug 1;568:216284. doi: 10.1016/j.canlet.2023.216284. Epub 2023 Jun 24. PMID: 37356470; PMCID: PMC10408729.
# SEQUENCE No. (e.g., 1, 2, 3, etc.); […] (e.g., Cells, Incubation, Reagent, etc.); VALUE and DESCRIPTION.
# 1; Cells; 5 uL; white, solid bottom 1536-well Greiner assay plate.
# 2; Compounds; 23 nL; Kalypsis pin tool (Wako USA) equipped with a 1536-well pin head to transfer to the assay plates.
# 3; Incubation; 48 hours; 37C incubation.
# 4; Reagent;5uL; CellTiter Glo (Promega).
# 5; Detector; 425V; Luminescence; Viewlux PerkinElmer.
# NOTES (numbers refer to Sequence numbers above)
# 1. The cell-based screening methods employed in this study were like those previously published. Briefly, the corresponding myeloma cell lines were screened in 1,536-well plates with 500 cells, 5-uL per well for inhibition of cell viability (assessed by measuring ATP levels with CellTiterGlo).
# 2. NCATS MIPE 4.0 library of approved and investigational drugs were added using the Kalypsis pin tool. Wells treated with DMSO only for 100% viability and media only cells for 0% viability were used as controls.
# 3. The assay plates were covered and incubated for 48 hours in a 37C, 5% CO2 incubator with controlled humidity.
# 4. After 48 hours, CellTilter-GloTM luminescent substrate mix (Promega) reagent was added to the assay plate and plates we incubated for 5 min at room temperature.
# 5. Signal was measured as median relative luminescence units on a ViewLux (PerkinElmer) multiplate reader.
# [1] Heske CM, Davis MI, Baumgart JT, Wilson K, Gormally MV, Chen L, Zhang X, Ceribelli M, Duveau DY, Guha R, Ferrer M, Arnaldez FI, Ji J, Tran HL, Zhang Y, Mendoza A, Helman LJ, Thomas CJ. Matrix Screen Identifies Synergistic Combination of PARP Inhibitors and Nicotinamide Phosphoribosyltransferase (NAMPT) Inhibitors in Ewing Sarcoma. Clin Cancer Res. 2017 Dec 1;23(23):7301-7311. doi: 10.1158/1078-0432.CCR-17-1121. Epub 2017 Sep 12. PMID: 28899971; PMCID: PMC6636827.
# Potency is read from the fitted curve at half-maximal effect.
SMILES,viability,Potency
Nc1nc(N)nc(-c2cc(Cl)ccc2Cl)n1,113%,–
COC(=O)Nc1nc2ccc(Sc3ccccc3)cc2[nH]1,–,1.18 µM (active)
CCCCS(=N)(=O)CCC(N)C(=O)O (stereo not given),105%,–
CCn1cc(C(=O)O)c(=O)c2cc(F)c(N3CCNCC3)cc21,–,8.33 µM (active)
CCOc1cc(N)c(Cl)cc1C(=O)NCC1CN(Cc2ccc(F)cc2)CCO1 (stereo not given),108%,–
COc1ccc2cc3[n+](cc2c1OC)CCc1cc2c(cc1-3)OCO2,–,6.62 µM (active)
CCN[C@H]1C[C@H](C)S(=O)(=O)c2sc(S(N)(=O)=O)cc21,106%,–
CN(C)c1ccc(C(=C2C=CC(=[N+](C)C)C=C2)c2ccc(N(C)C)cc2)cc1,–,0.166 µM (active)
N=C(N)c1ccc(OCCCCCOc2ccc(C(=N)N)cc2)cc1,–,16.6 µM (active)
CN1CCN(c2c(F)cc3c(=O)c(C(=O)O)cn(CCF)c3c2F)CC1,101%,–
CN(C)CCc1c[nH]c2ccc(CS(=O)(=O)N3CCCC3)cc12,98.3%,–
CC1(C)[C@H](C(=O)O)N2C(=O)C[C@H]2S1(=O)=O,105%,–
O=c1cc(O)c(Cl)c[nH]1,84.6%,–
NNC(=O)c1ccncc1,110%,–
COc1nc(N)nc2c1ncn2[C@@H]1O[C@H](CO)[C@@H](O)[C@@H]1O,86.7%,–
CCc1c2c(nc3ccc(OC(=O)N4CCC(N5CCCCC5)CC4)cc13)-c1cc3c(c(=O)n1C2)COC(=O)[C@]3(O)CC,–,0.743 µM (active)
CNC1CCCN(c2c(F)cc3c(=O)c(C(=O)O)cn(C4CC4)c3c2OC)C1 (stereo not given),75.6%,–
Cc1cccc(Nc2ccncc2S(=O)(=O)NC(=O)NC(C)C)c1,102%,–
CC(C)C[C@H](NC(=O)[C@H](CCc1ccccc1)NC(=O)CN1CCOCC1)C(=O)N[C@@H](Cc1ccccc1)C(=O)N[C@@H](CC(C)C)C(=O)[C@@]1(C)CO1,–,0.0074 µM (active)
NC1(c2ccc(-c3nc4ccn5c(=O)[nH]nc5c4cc3-c3ccccc3)cc2)CCC1,–,14.8 µM (active)

SMILES,viability,Potency
CC[C@H](NC(C)C)[C@H](O)c1ccc(O)c2[nH]c(=O)ccc12,103%,–
Nc1nc(F)nc2c1ncn2[C@@H]1O[C@H](CO)[C@@H](O)[C@@H]1O,–,0.264 µM (active)
CCCCc1oc2ccc(NS(C)(=O)=O)cc2c1C(=O)c1ccc(OCCCN(CCCC)CCCC)cc1,–,16.6 µM (active)
CCc1cc(C(N)=S)ccn1,129%,–
NS(=O)(=O)c1cc2c(cc1Cl)NC(C(Cl)Cl)NS2(=O)=O (stereo not given),102%,–
CC(C)(C)NC(=O)[C@H]1CC[C@H]2[C@@H]3CC[C@H]4NC(=O)C=C[C@]4(C)[C@H]3CC[C@]12C,107%,–
COc1cc(NS(=O)(=O)c2ccc(N)cc2)nc(OC)n1,106%,–
CN1CCN(c2c(F)cc3c(=O)c(C(=O)O)cn4c3c2OCN4C)CC1,103%,–
CC(C)(Sc1cc(C(C)(C)C)c(O)c(C(C)(C)C)c1)Sc1cc(C(C)(C)C)c(O)c(C(C)(C)C)c1,88%,–
OC(Cn1cncn1)(Cn1cncn1)c1ccc(F)cc1F,78.4%,–
Cc1nnc(NS(=O)(=O)c2ccc(N)cc2)s1,–,20.9 µM (active)
O=C(O)c1cn(C2CC2)c2cc(N3CCNCC3)c(F)cc2c1=O,126%,–
CCN1CCCC1CNC(=O)c1cc(S(N)(=O)=O)ccc1OC (stereo not given),108%,–
Nc1[nH]c(=O)ncc1F,101%,–
NC(=O)N1c2ccccc2CC(=O)c2ccccc21,98.9%,–
C[C@@H]1CN(c2c(F)c(N)c3c(=O)c(C(=O)O)cn(C4CC4)c3c2F)C[C@H](C)N1,128% [at 23.2 µM],–
NC(=O)c1cccnc1,109%,–
NC(=O)c1cccc(N)c1,107%,–
CNC(=O)c1cc(Oc2ccc(NC(=O)Nc3ccc(Cl)c(C(F)(F)F)c3)cc2)ccn1,–,23.5 µM (active)
Cc1onc(-c2ccccc2Cl)c1C(=O)N[C@@H]1C(=O)N2[C@@H]1SC(C)(C)[C@@H]2C(=O)O,113%,–
